From PubChem BioAssay AID588726 (The Scripps Research Institute Molecular Screening Center, 2011)
In all, about 360,000 compounds went through this assay and about 8,200 (2.3%) were called active. This is one part of a sample in which actives are shown more often than they occur. Cut-off read from the data, not from the text of the source: active = inhibition above about 27%; inactive = the rest.

Molecular target: Fructose-bisphosphate aldolase (Mycobacterium tuberculosis (strain ATCC 25618 / H37Rv)) (UniProt P9WQA3)
Sequence (P9WQA3 whole entry, looked up): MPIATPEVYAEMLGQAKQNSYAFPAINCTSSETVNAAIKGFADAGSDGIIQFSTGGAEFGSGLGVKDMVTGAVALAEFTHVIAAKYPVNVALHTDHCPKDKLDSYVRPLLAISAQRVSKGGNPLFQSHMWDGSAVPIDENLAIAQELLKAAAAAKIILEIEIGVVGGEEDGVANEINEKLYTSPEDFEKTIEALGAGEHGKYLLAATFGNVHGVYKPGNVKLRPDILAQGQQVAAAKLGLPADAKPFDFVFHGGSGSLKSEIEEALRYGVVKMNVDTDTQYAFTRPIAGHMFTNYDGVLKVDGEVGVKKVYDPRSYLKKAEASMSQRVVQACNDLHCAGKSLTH
Assay: M. tuberculosis aldolase activity blockers – biochemical, fluorescence, strain H37Rv, primary screen (AID 588726);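 note: 0% = vehicle and 100% = reference inhibitor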
Settings: purified M. tuberculosis FBA, fluorescence read-out, at 1 µM, stronger effect = higher value

Structure (SMILES)	inhibition
COc1ccc2[nH]c3c(=O)n(Cc4ccco4)cnc3c2c1	97.5% (active)
CN(C(=O)C1CCOC1)c1nnc(-c2cccnc2)s1 (configuration not stated)	-7.08% (inactive)
Cc1cc(C(F)(F)F)c(C#N)c(SCC(=O)NC2CC2)n1	1.94% (inactive)
COc1ccc(N2CCN(C(=S)Nc3ccc(S(N)(=O)=O)cc3)CC2)cc1	-1.46% (inactive)
Cc1cc(C)c2c(Cn3ccnc3)cc(=O)oc2c1	0% (inactive)
O=C(OCC(=O)N(CCc1ccccc1)Cc1ccccc1)c1ccccc1[N+](=O)[O-]	-2.21% (inactive)
CCN(CC(=O)Nc1cc(Cl)ccc1C)C(=O)CSCc1ccccc1	1.52% (inactive)
Nn1c(SCC(=O)NC(=O)NC2CCCC2)nnc1-c1ccccc1F	0.25% (inactive)
COCC1CCN(C(=O)c2ccc3oc(Cc4ccccc4)nc3c2)C1 (configuration not stated)	2.73% (inactive)
COc1ccc2c(c1)c(=Cc1ccc(N(C)C)cc1)c1cc(-c3ccccc3)[n+](C)n12	-16.1% (inactive)
Cc1cc(OCc2cc(C(=O)O)oc2C)c2c3c(c(=O)oc2c1)CCCC3	107% (active)
CCN(CC)c1ncnc2c1ncn2[C@H]1CN(Cc2cccs2)C[C@@H](CO)O1	1.17% (inactive)
CCOC(=O)C1=C(N)N(c2ccc(C)cc2)C2=C(C(=O)CCC2)C1c1cccs1 (configuration not stated)	-1.49% (inactive)
Cc1cc(=O)oc2c(C)c(OCC(=O)NCCc3ccc(S(N)(=O)=O)cc3)ccc12	12.6% (inactive)
Cc1sc2nc(SCCO)n(-c3ccccc3)c(=O)c2c1C	1.67% (inactive)
Cc1csc(/N=C/N(C)C)c1C#N	-1.13% (inactive)
CCCCCC(=O)Nc1ccc(-c2cn3cccnc3n2)cc1	131% (active)
COc1ccc(N)c(C)c1	1.98% (inactive)
COc1cc(NC(=O)CSC(=S)N2CCCC2)c(OC)cc1Cl	9.36% (inactive)
CCCc1nc2oc3c(=O)[nH]cnc3c2c2c1COC(C)(C)C2	40.7% (active)
COCCCNC(=S)N(CCN(C)C)Cc1cc2cc3c(cc2[nH]c1=O)OCCO3	28.8% (active)
CCc1nc(N2CCN(C(C)=O)CC2)c2c3c(sc2n1)CCCC3	-1.16% (inactive)
N#Cc1nc(COc2ccc(Cl)cc2)oc1N1CCCC1	-2.71% (inactive)

Structure (SMILES)	inhibition
CC(C)Cn1cc(-c2cncc3nccn23)cn1	142% (active)
COCc1cc(=O)[nH]c2cc(NC(=O)C(F)(F)F)c(C)cc12	31.5% (active)
CCN(CC)CCCNC(=O)c1cc(-c2cccc(Cl)c2)on1	0% (inactive)
O=C(NNC(=O)c1cc(-c2ccccc2Cl)nc2ccccc12)c1csc(N2CCOCC2)n1	1.04% (inactive)
COc1ccc(C(C)C)cc1S(=O)(=O)Nc1ncn[nH]1	-1.62% (inactive)
CN(C)CCNC(=O)c1ccc(Cl)c2cc3ccccc3nc12	9.35% (inactive)
O=C(c1ccccc1)c1cc(-c2ccccn2)c(N2CCOCC2)s1	-4.69% (inactive)
O=C(NNC(=O)c1ccco1)Nc1ccccc1	-0.74% (inactive)
Clc1cccc(Cc2c(-c3cccc(Cl)c3)nc3ccc(Cl)cn23)c1	6.59% (inactive)
NC(=O)Cc1ccc2sc(-c3ccccc3)nc2c1	5.06% (inactive)
COCCn1c(=O)[nH]c2cc(C(=O)NCc3cccnc3)ccc2c1=O	12.2% (inactive)
O=C(OCC(=O)N1CCc2ccccc21)c1ccc([N+](=O)[O-])cc1	-3.08% (inactive)
CC(C)n1ncc2c(C(=O)NCc3ccccc3CN(C)C)cc(C3CC3)nc21	29.8% (active)
Cc1c(C)c2cc3c4c(oc3c(C)c2oc1=O)CCCC4	2.57% (inactive)
COc1ccccc1CNC(=O)C1CCN(c2nc3ccccc3o2)CC1	0.23% (inactive)
CCc1ccc(-c2cc(C(=O)NCc3ccco3)c3ccccc3n2)s1	54.1% (active)
COc1ccc2[nH]c3nc(SCC(=O)NC4CC4)nnc3c2c1	-8.79% (inactive)
CC(C)CN(C(=O)c1ccc2c(c1)OCO2)C1CCS(=O)(=O)C1 (configuration not stated)	-0.95% (inactive)
COc1cccc(NC(=O)CN(C)CC(=O)Nc2ccc3c(c2)CCC3)c1	55.8% (active)
CCOC(=O)c1c(C)oc2cc(Br)c(OCC(N)=O)cc12	5.33% (inactive)
CCOC(=O)c1cc(C)nc(S(C)(=O)=O)c1C#N	3.95% (inactive)
Cc1ccc(/C([O-])=C(/C(=S)NCc2ccco2)[n+]2ccccc2)cc1[N+](=O)[O-]	1.54% (inactive)
COc1ccc(-c2ccc3c(c2)[C@@H]2C[C@H](N(C)S(=O)(=O)c4ccccc4)[C@H]([C@H](C)O)C(=O)N2CC3)cc1	4.15% (inactive)

Structure (SMILES)	inhibition
O=C(CCc1n[nH]c(=O)[nH]c1=O)N/N=C/c1ccc(Br)o1	4.62% (inactive)
Clc1ccc2c(c1)C1=C(C(c3ccncc3)O2)C(c2ccc(Br)cc2)n2ncnc2N1 (configuration not stated)	1.95% (inactive)
O=C(NCc1ccco1)c1sc2cccc(F)c2c1Cl	5.05% (inactive)
CCCSc1nc(NCc2ccco2)c2c3c(sc2n1)COC(C)(CC)C3 (configuration not stated)	2.94% (inactive)
COc1ccc(-n2c(C)nn(CC3CC3)c2=O)cc1	-1.25% (inactive)
CSc1ccc(CN2CCC2(C)C(=O)NCc2ccccc2Br)cc1 (configuration not stated)	-0.17% (inactive)
O=C(CN1CCN(C(=O)C2CCCO2)CC1)Nc1c(Cl)cccc1Cl (configuration not stated)	-2.38% (inactive)
O=C(CN1CCOc2ccccc21)N1CCC(Cc2ccccc2)CC1	6.13% (inactive)
COc1ccc(-c2csc3nc(-c4ccccc4F)oc(=O)c23)cc1OC	2.27% (inactive)
O=C(CCc1ccccc1)Nc1nn[nH]n1	2.03% (inactive)
CC1=CC=CN2C1=NC(=O)CC2(C)C(=O)N(CC(=O)NC1CCCC1)c1ccccc1C (configuration not stated)	164% (active)
CCOC(=O)Cc1ncccc1C(=O)Nc1ccc(OC)cc1	-0.27% (inactive)
CC(C(=O)NCCc1ccc(S(N)(=O)=O)cc1)N1C(=O)CC(C)(C)Sc2ccccc21 (configuration not stated)	4.96% (inactive)
Cc1nn2c(=O)cc(COC(=O)c3ccc(NC(=O)C(C)(C)C)cc3)nc2s1	-0.5% (inactive)
O=C(CCCCCn1c(=S)[nH]c2ccsc2c1=O)NC1CCCCC1	3.56% (inactive)
COc1cccc2cc(C(=O)N3CCN(C(=O)c4ccccc4)CC3)c(=O)oc12	-2.27% (inactive)
COc1cc(OC)c(C(=O)OC(C)C(=O)Nc2cc(C(F)(F)F)ccc2Cl)cc1OC (configuration not stated)	-1.34% (inactive)
CC(C)CN1CCNC(=O)C1CC(=O)N(C)CC1CCOCC1 (configuration not stated)	91.2% (active)
COc1cc2sc(C)nc2cc1C	4.23% (inactive)
COc1ccc(C2(O)C(=O)Nc3ccccc32)cc1 (configuration not stated)	1.93% (inactive)
COc1ccc2oc(=O)c(C(=O)N3CCCC3)cc2c1	27.7% (active)
CC(Oc1ccc2c(-c3ccccc3)cc(=O)oc2c1)C(=O)NC(Cc1c[nH]c2ccccc12)C(=O)O (configuration not stated)	-3.79% (inactive)
CCOCCCNC(=O)c1cc2c(=O)n3ccccc3nc2s1	184% (active)

Structure (SMILES)	inhibition
CCOC(=O)CSc1nc(N2CCOCC2)c2c(c1C#N)CC(C(C)C)OC2 (configuration not stated)	0.67% (inactive)
Cc1ccc2c(NC(=O)C3CC3)cccc2n1	3.11% (inactive)
CCC1CCCCN1CCCNC(=O)c1cc2c(Cl)nc3ccccc3c2s1 (configuration not stated)	-4.11% (inactive)
O=Cc1c(N2CCN(c3cccc(Cl)c3)CC2)nc2ccccn2c1=O	6.06% (inactive)
O=C(N/N=C/c1cccc2cccnc12)[C@H]1C[C@@H]1c1ccccc1	-0.16% (inactive)
COc1ccc(CNC(=O)c2c[nH]c3c(OC)cc(OC)cc3c2=O)cc1	34.8% (active)
CC(C)Cn1c(N)c(C(=O)COC(=O)C2CCCN2C(=O)c2cccs2)c(=O)n(C)c1=O (configuration not stated)	2.37% (inactive)
Cc1ccc(S(=O)(=O)NCC(=O)OCC(=O)N2CCc3ccccc32)cc1	0.04% (inactive)
Cc1cc(C)cc(NC(=O)N2CCC(NC(=O)c3ccc(F)cc3)CC2)c1	-6.06% (inactive)
Cc1ccc(OCC(=O)Nc2ccc3oc(=O)ccc3c2)cc1C	1.09% (inactive)
CCc1nn(CC(=O)N2CCN(CC)CC2)c(=O)c2cccn12	2.42% (inactive)
Cc1cc(=O)oc(C)c1C(=O)NC1CC(C)(C)NC(C)(C)C1	0.07% (inactive)
COC(=O)c1cnn2c(C(F)(F)F)cc(-c3ccco3)nc12	14% (inactive)
COCc1c(N)c(C)nc(Cl)c1C#N	7.26% (inactive)
Cc1ccc(SCC(=O)NNC(=O)c2ccc(S(C)(=O)=O)cc2)cc1	0.63% (inactive)
CC(C)(C)CC(=O)Nc1nc(C(N)Cc2ccc(C(F)(F)F)cc2)cs1 (configuration not stated)	-1.2% (inactive)
COc1ccc(-c2nc3ccccc3n2CCC(C)C)cc1OC	5.55% (inactive)
CN1C(C(=O)NCc2ccco2)CC2Cn3c(nc4ccccc43)C21 (configuration not stated)	2.79% (inactive)
O=C(O)C(=Cc1ccccc1[N+](=O)[O-])c1ccccc1	3.82% (inactive)
Cc1cccc(NC(=O)COc2ccc(Br)cc2C)n1	2.29% (inactive)
Cc1nc2ccccc2nc1CC(O)(c1ccccc1)c1ccccc1	0.56% (inactive)
CC(C)C(C(=O)NC1CCCCC1)N(CC1CCCO1)C(=O)CNS(=O)(=O)c1ccc(F)cc1 (configuration not stated)	-0.74% (inactive)
COc1ccccc1N(CC(=O)NC1CCCC1)C(=O)C1(C)CC(=O)N=C2C=CC(C)=CN21 (configuration not stated)	123% (active)
